Rows were chosen to be rich in hits. Some 3.4% of all compounds tested hit in one or more screens of this group.
MITF inh: blocks human microphthalmia-associated transcription factor; AlphaScreen MITF homodimerization, bead proximity signal; inhibition, % at 2.6 µM; 650,000 compounds, 0.91% hits; in the data active = inhibition above about 50%;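 also: 0% = vehicle wells with protein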
GPR151 ag: activates the human receptor GPR151; Q8TDV0; PathHunter beta-arrestin GPR151 cells, luminescence; activation, % at 11.2 µM; 650,000 compounds, 1% hits; in the data active = activation above about 4.9%;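 also: 0% = median of compound wells and 100% = cells with positive control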
FBW7 activator: human FBW7 E3 ligase activation, primary screen; AlphaScreen FBW7–phospho-cyclin E peptide binding, activator screen; normalized activity (activation), % at 26.1 µM; 650,000 compounds, 0.13% hits; in the data active = normalized activity above about 1.9%;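 also: purified mutant Fbw7 with reduced substrate affinity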
TEAD-YAP inh: TEAD-YAP interaction inhibition. 640,000 compounds, 1.4% hits. HEK-TIYL cells, TEAD-Gal4/YAP UAS-luciferase luminescence. AID 1259422. inhibition, % at 9.12 µM; in the data active = inhibition above about 32%;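 also: 0% = median of test compound wells and 100% = reference inhibitor wells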
GPR151 conf act: confirmation of human GPR151 activators; activation, % at 11.2 µM; shares compounds with GPR151 ag; AID 1508609; 6,700 tested, under 10 active; GPR151 PathHunter beta-arrestin cells, luminescence, 90 min; % of EA-reagent control over plate median;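 active = mean percent activation across replicates above the confirmation screen cutoff of 4.91%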
GPR119 counter: counter-screen for GPR151 activators: effect on human GPR119; shares compounds with GPR151 ag; GPR119 PathHunter beta-arrestin cells, luminescence, 90 min; 0 = compound-well median, 100 = enzyme-acceptor control; activation, % at 11.2 µM; 6,700 compounds, 0.3% hits; AID 1508611;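 active = mean percent activation in the counterscreen above 29.09%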;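 also: counterscreen on off-target GPR119 to flag nonselective hits from the GPR151 activator screen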
Target sequence (Q8TDV5 whole entry, looked up): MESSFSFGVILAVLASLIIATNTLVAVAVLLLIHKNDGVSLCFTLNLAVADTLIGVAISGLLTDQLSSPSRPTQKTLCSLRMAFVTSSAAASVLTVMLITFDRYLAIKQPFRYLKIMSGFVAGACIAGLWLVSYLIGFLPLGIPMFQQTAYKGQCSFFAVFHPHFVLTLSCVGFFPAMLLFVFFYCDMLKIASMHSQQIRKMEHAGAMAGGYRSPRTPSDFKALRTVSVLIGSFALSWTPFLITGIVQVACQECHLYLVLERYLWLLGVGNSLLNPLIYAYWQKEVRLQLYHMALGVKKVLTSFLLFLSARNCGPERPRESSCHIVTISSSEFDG
Starred values were filed as active, the others as inactive; . = no result shown; ! = a repeat was not active.

SMILES | MITF inh | GPR151 ag | FBW7 activator | TEAD-YAP inh | GPR151 conf act | GPR119 counter
C=CCOc1ccc(CNC2CCCC2)cc1OC | -24 | 5.7* | 0 | -1 | 0 | 3
C=CCNC(=O)CN(c1ccccc1F)S(=O)(=O)c1ccc(C)cc1 | -5 | 6.6* | 0 | -4 | 0 | 1
CN1CCN(c2ccc(-c3nc4ccc(C(=O)NCc5cccc(C(F)(F)F)c5)cc4s3)cc2)CC1 | -4 | 5.8* | 0 | 16 | -1 | -19
C=CCNc1nc(-c2ccc(OC)c3ccccc23)cs1 | 16 | 5.4* | 0 | 0 | 0 | -4
Cc1sc2nc(C)n3c(=O)n(CC(=O)Nc4ccc5c(c4)OCCO5)nc3c2c1C | 10 | 0 | 0 | -5 | . | .
Cc1c(C(=O)N2CCN(c3ccccc3Cl)CC2)nnn1-c1nc2c(s1)CCCC2 | -6 | 9.4* | 0 | 1 | 1 | -3
Cc1cc(C)nc(SCC(=O)Nc2ncc3c(n2)CC(C)(C)CC3=O)n1 | 6 | 5.6* | 0 | 8 | 1 | 13
Cn1c(=O)c2c(nc(NCCO)n2Cc2ccccc2F)n(C)c1=O | 22 | 16* | 0 | 25 | -1 | 6
O=[N+]([O-])c1cccc(Cl)c1CSc1nnnn1-c1ccccc1 | 7 | 6.2* | 0 | 7 | 0 | 2
Cc1ccc(NC(=O)CC(C)(C)C)cc1Cl | -2 | 5.2* | 0 | -6 | 0 | 5
COc1cccc(CC(=O)N2CCC(O)(c3ccccn3)CC2)c1 | 1 | 1 | 0 | -2 | . | .
Cc1ccccc1OCC(=O)NNC(=O)C1c2ccccc2Oc2ccccc21 | 7 | 6.0* | 0 | 7 | -1 | -2
Cc1csc(NC(=O)CSc2nc(C3CC3)nc3sc(C)c(C)c23)n1 | 9 | 6.3* | 0 | -17 | 1 | 7
COCCCN1C(=O)c2ccccc2CC1(C)C(=O)NC1CCCCCC1 (stereo unspecified) | -7 | 5.6* | 0 | -4 | 0 | -3
COc1cc(C(=O)N2CCN(c3ccc(Cl)cc3[N+](=O)[O-])CC2)cc(OC)c1OC | 14 | -1 | 1 | 10 | . | .
CCN1C(=O)CC(N2CCC(C(=O)N3CCOCC3)CC2)C1=O (stereo unspecified) | -4 | 15* | 0 | 1 | 1 | 14
Cn1cccc1CN1CCN(Cc2ccc(Br)cc2)CC1 | 45 | 1 | 0 | -8 | . | .
Cc1ccc(NCCNS(=O)(=O)c2cc(C)c(C)cc2C)nn1 | 9 | 8.4* | 1 | 2 | 0 | 3
CCOC(=O)c1sc2nc(SCC(=O)NCCc3ccccc3)n(Cc3ccc(Cl)c(Cl)c3)c(=O)c2c1C | -3 | -1 | 0 | -7 | . | .
O=C(Nc1ccc2c(c1)OCO2)c1ccnc(N2CCC(N3CCOCC3)CC2)c1 | -10 | 5.7* | 0 | -9 | 1 | 0
COc1cc(NC(=O)c2cnc(-c3csc4ccccc34)s2)cc(OC)c1OC | 5 | 5.1* | 0 | 10 | 0 | 2
CNC(=O)c1ccccc1Nc1cc(Nc2ccc(N3CCOCC3)cc2)ncc1C(N)=O | 8 | 0 | 0 | 22 | . | .
CCCCOc1ccc(CN=C(N)N=C(N)N)cc1 | 7 | -1 | 0 | 8 | . | .
CCCCC(=O)Nc1nnc(S(=O)(=O)N(C)c2cccc(C)c2)s1 | 8 | 6.7* | 0 | 1 | 1 | -2
CN(Cc1ccccc1)c1ncnc(N)c1[N+](=O)[O-] | 4 | -1 | 0 | 0 | . | .
SMILES | MITF inh | GPR151 ag | FBW7 activator | TEAD-YAP inh | GPR151 conf act | GPR119 counter
O=c1cc(-c2ccccc2[N+](=O)[O-])nc(-c2ccco2)o1 | -4 | 7.3* | 0 | -1 | 0 | -2
CCc1cccc(NC(=O)c2cc(-c3cccc(OC)c3)nc3ccccc23)c1 | 14 | 0 | 0 | -1 | . | .
COc1cccc(CN2CCN(C(=O)c3ccc(F)cc3)CC2)c1OC | 32 | 3 | 0 | 4 | . | .
CC(=O)c1ccc(OCCCC(=O)NC(C)c2ccc(S(N)(=O)=O)cc2)cc1 (stereo unspecified) | -4 | 1 | 0 | 2 | . | .
CNC(=O)OCc1ccc(-c2ccc(Cl)cc2)o1 | 0 | 5.9* | 0 | -11 | 0 | 7
O=C(NCc1ccc(F)cc1)c1cc(-c2ccccc2Cl)nc2ccccc12 | 2 | 17* | 0 | 8 | 1 | 16
Cc1ccccc1Nc1sc(C(=O)c2ccc([N+](=O)[O-])cc2)c(N)c1C(=O)NCc1ccc(Cl)cc1 | -3 | 6.4* | 0 | 4 | 2 | 21
O=C(CCNc1c(N2CCCC2)c(=O)c1=O)NC1CCCCCC1 | 1 | 7.2* | 0 | -4 | 0 | 2
CCOc1ccc(/C=N/n2c(-c3ccncc3)n[nH]c2=S)cc1OC | -9 | 0 | 0 | -7 | . | .
COc1ccc(N2CCOCC2)cc1Nc1cc(Nc2ccccn2)c(C(F)(F)F)cn1 | 19 | -1 | 0 | -2 | . | .
COc1ccccc1NC(=O)CSc1nc2cc3c(cc2cc1C#N)OCO3 | -9 | -1 | 0 | 3 | . | .
COc1cc(C(=O)/C=C/Nc2cccc(F)c2)cc(OC)c1OC | -2 | 2 | 0 | 28 | . | .
CCc1ccc(N(CC(=O)OC)S(C)(=O)=O)cc1 | 14 | 1 | 1 | 4 | . | .
O=C(CCC1CCCC1)NNC(=O)CSc1ccc(Cl)cc1 | -3 | 1 | 0 | 11 | . | .
CN(C)c1ccc(/C=C2\C(=O)ON=C2c2ccccc2)cc1[N+](=O)[O-] | 72* | 5.8* | 0 | -2 | 0 | -8
COc1ccc2ccccc2c1/C=C1\C(=O)NC(=O)N(c2ccc([N+](=O)[O-])cc2)C1=O | 10 | 6.7* | 0 | 8 | 0 | 0
COc1ccc(-c2noc(-c3cccc(F)c3)n2)cc1 | 30 | -3 | 0 | -62 | . | .
COc1ccc(C2CC(=O)C3=C(C2)NC(C)=C(C(=O)OC2CCCC2)C3c2ccccc2C)cc1OC (stereo unspecified) | 10 | 5.3* | 0 | 17 | -1 | 9
CC(=O)N1CCc2cc(Br)cc(S(=O)(=O)N3CCN(c4ccccc4F)CC3)c21 | 4 | 2 | 0 | -11 | . | .
Cc1ccc(C(=O)Nc2cc(C#N)c3[nH]c4ccccc4n3c2=O)cc1 | 0 | 2 | 0 | 6 | . | .
CCN(CC)C(=S)Nc1c(C)n(C)n(-c2ccccc2)c1=O | 16 | -2 | 0 | -4 | . | .
COc1cccc(N2C(=O)NC(=O)/C(=C/c3ccc(O)c(O)c3)C2=O)c1 | -24 | 5.1* | 0 | -3 | 1 | 5
COC(=O)CSc1ccc2nnc(-c3ccccc3)n2n1 | 0 | 0 | 0 | 5 | . | .
Cc1sc2nc(C(C)C)n3c(=O)n(CC(=O)NCc4ccco4)nc3c2c1C | 14 | -1 | 0 | 5 | . | .

Source: PubChem
